Measured values reported in PubChem BioAssay AID720566 (Broad Institute, 2013).
Measured potencies and affinities stand elsewhere. The source made the active and inactive calls.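 How the source made its calls: active means in all runs, an absorbance decrease of 25% or more of the average positive control decrease; inconclusive means runs conflict, with both active and inactive results; inactive means all runs inactive, opposite-direction effects included.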

Target: Protein disulfide-isomerase A6 (Homo sapiens) (UniProt Q15084)
Test: reduced insulin turbidity driven by ERp5 (PDIA6) – biochemical, absorbance 650 nm, cherry-picked samples, dose response (AID 720566);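 further: negative values mean less insulin aggregation so ERp5 inhibition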
Settings: Recombinant ERp5 insulin aggregation; series mostly up to 35 µM

Protein disulfide-isomerase A6 (Homo sapiens), sequence (Q15084 whole entry, looked up): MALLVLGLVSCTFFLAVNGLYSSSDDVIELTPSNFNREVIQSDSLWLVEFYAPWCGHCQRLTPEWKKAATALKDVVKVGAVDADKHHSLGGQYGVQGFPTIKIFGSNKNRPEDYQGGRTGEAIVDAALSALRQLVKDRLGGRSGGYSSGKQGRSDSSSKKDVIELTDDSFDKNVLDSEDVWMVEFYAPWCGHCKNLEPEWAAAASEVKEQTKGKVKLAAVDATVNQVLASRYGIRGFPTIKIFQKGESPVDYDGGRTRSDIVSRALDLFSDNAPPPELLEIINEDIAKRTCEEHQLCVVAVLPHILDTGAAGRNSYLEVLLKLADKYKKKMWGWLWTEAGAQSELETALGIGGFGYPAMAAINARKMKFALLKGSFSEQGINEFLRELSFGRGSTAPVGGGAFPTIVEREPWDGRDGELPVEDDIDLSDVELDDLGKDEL

| SMILES | outcome |
| --- | --- |
| CCCNC(=O)C[C@@H]1C[C@H]2c3cc(NS(C)(=O)=O)ccc3O[C@H]2[C@@H](CO)O1 | inactive |
| COCC#Cc1cnc2c(c1)C(=O)N([C@@H](C)CO)C[C@H](C)[C@@H](CN(C)C(=O)NC1CCCC1)O2 | inactive |
| O=C(NCCCN1CCCC1)c1ccc(CS(=O)(=O)c2c(Cl)cccc2Cl)o1 | inactive |
| COCC(=O)N1CC2(C1)CN(Cc1ccccc1F)[C@H](CO)c1[nH]c3cc(OC)ccc3c12 | inactive |
| O=C(C[C@@H]1C[C@H]2c3cc(NC(=O)C4CCC4)ccc3O[C@H]2[C@@H](CO)O1)NCC(F)(F)F | inactive |
| CCCNC(=O)C[C@H]1C[C@H]2c3cc(NS(C)(=O)=O)ccc3O[C@H]2[C@@H](CO)O1 | inactive |
| CC(=O)Nc1ccc2c(c1)C(=O)N(C)[C@H]1CC[C@H](CC(=O)NCC3CC3)O[C@@H]1CO2 | inactive |
| CN1C(=O)c2cc(NC(=O)C3CCCCC3)ccc2OC[C@@H]2O[C@@H](CC(=O)NC3CCCC3)CC[C@H]21 | inactive |
| C[C@@H]1CN([C@H](C)CO)C(=O)c2cc(NC(=O)Nc3ccc(F)cc3)ccc2O[C@H]1CN(C)Cc1ccc(-c2ccccc2)cc1 | inactive |
| COCC(=O)N(C)C[C@H]1Oc2cc(C#CC(C)(C)O)ccc2S(=O)(=O)N([C@@H](C)CO)C[C@H]1C | inactive |
| Cc1ccc(S(=O)(=O)N2CCN(C(=O)CCc3nc4ccccc4c(=O)[nH]3)CC2)c(C)c1 | inactive |
| C[C@@H]1CN([C@@H](C)CO)C(=O)c2cc(Br)cnc2O[C@H]1CN(C)Cc1cccc(F)c1 | inactive |
| COc1ccc2c3c([nH]c2c1)[C@@H](CO)N(Cc1nccs1)CC31CN(C(=O)C2CCCC2)C1 | inactive |
| C[C@H](CO)N1C[C@H](C)[C@@H](CN(C)Cc2ccc(C(=O)O)cc2)Oc2ccc(NS(=O)(=O)c3cccs3)cc2CC1=O | inactive |
| C[C@H](CO)N1C[C@H](C)[C@H](CN(C)Cc2cccc(F)c2)Oc2ncc(Br)cc2C1=O | inactive |
| C[C@@H]1CN([C@@H](C)CO)C(=O)c2cc(-c3cccc(C#N)c3)cnc2O[C@H]1CN(C)Cc1cncnc1 | inactive |
| C[C@@H]1CN([C@H](C)CO)C(=O)c2cccc(NC(=O)Nc3ccc4c(c3)OCO4)c2O[C@H]1CN(C)Cc1ccc(Oc2ccccc2)cc1 | inactive |

| SMILES | outcome |
| --- | --- |
| O=C(C[C@@H]1C[C@H]2c3cc(NC(=O)Nc4ccccc4F)ccc3O[C@H]2[C@H](CO)O1)NCC(F)(F)F | inactive |
| O=C(NN=c1c(=O)c2ccccc2c1=O)c1ccccc1 | inactive |
| CCC(=O)Nc1ccc2c(c1)C(=O)N(C)[C@H]1CC[C@@H](CC(=O)NCC3CC3)O[C@@H]1CO2 | inactive |
| C[C@H]1CN([C@@H](C)CO)C(=O)Cc2cc(NC(=O)c3ccncc3)ccc2O[C@H]1CN(C)S(=O)(=O)c1cn(C)cn1 | inactive |
| C[C@H](CO)N1C[C@H](C)[C@@H](CN(C)S(=O)(=O)c2cn(C)cn2)Oc2ccc(NC(=O)c3ccncc3)cc2CC1=O | inactive |
| C[C@@H]1CN([C@@H](C)CO)S(=O)(=O)c2ccc(C#Cc3cccnc3)cc2O[C@H]1CN(C)C(=O)CN(C)C | inactive |
| Cc1ccc(S(=O)(=O)N(CC(O)CN2CCOCC2)c2cccc([N+](=O)[O-])c2)cc1 (stereo not drawn) | inactive |
| C[C@@H]1CN([C@H](C)CO)C(=O)c2cc(NC(=O)Nc3ccc(C(F)(F)F)cc3)ccc2O[C@@H]1CN(C)S(=O)(=O)c1ccc(F)cc1 | inactive |
| C[C@@H]1CN([C@@H](C)CO)C(=O)c2cccc(NS(=O)(=O)c3ccc(F)cc3)c2O[C@H]1CN(C)S(=O)(=O)c1ccccc1 | inactive |
| C[C@H](O)C#Cc1cnc2c(c1)C(=O)N([C@@H](C)CO)C[C@H](C)[C@H](CN(C)CC1CCCCC1)O2 | inactive |
| C[C@@H]1CN([C@@H](C)CO)C(=O)Cc2cc(NC(=O)Cc3ccccc3)ccc2O[C@@H]1CN(C)C(=O)Nc1ccc(C(F)(F)F)cc1 | inactive |
| Cn1c(COc2ccccc2)nnc1SCC(=O)Nc1nnc(C2CC2)s1 | inactive |
| CN(C)C(=O)C[C@H]1C[C@H]2c3cc(NS(C)(=O)=O)ccc3O[C@H]2[C@H](CO)O1 | inactive |
| COc1ccccc1S(=O)(=O)N1C[C@H](O)COC[C@H]2O[C@@H](CC(=O)O)CC[C@@H]21 | inactive |
| Cc1ccc(NC(=O)c2cccc(S(C)(=O)=O)c2)cc1 | inactive |
| Cc1noc(C)c1NC(=O)N(C)C[C@H]1Oc2c(NS(=O)(=O)c3ccc(Cl)cc3)cccc2C(=O)N([C@@H](C)CO)C[C@@H]1C | inactive |
